Reference: ChEMBL document CHEMBL2218924, “A broad activity screen in support of a chemogenomic map for kinase signalling research and drug discovery” (Biochem J, 2013)

Biological target: Serine/threonine-protein kinase WNK2 (Homo sapiens) (UniProt Q9Y3S1)
Details: at 1 µM; call rule not given here
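Also: residual WNK2 kinase activity expressed as percent of uninhibited control, assayed in MOPS buffer at pH 7.0 containing EDTA.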

Chain of Serine/threonine-protein kinase WNK2 (Homo sapiens) (Q9Y3S1 whole entry): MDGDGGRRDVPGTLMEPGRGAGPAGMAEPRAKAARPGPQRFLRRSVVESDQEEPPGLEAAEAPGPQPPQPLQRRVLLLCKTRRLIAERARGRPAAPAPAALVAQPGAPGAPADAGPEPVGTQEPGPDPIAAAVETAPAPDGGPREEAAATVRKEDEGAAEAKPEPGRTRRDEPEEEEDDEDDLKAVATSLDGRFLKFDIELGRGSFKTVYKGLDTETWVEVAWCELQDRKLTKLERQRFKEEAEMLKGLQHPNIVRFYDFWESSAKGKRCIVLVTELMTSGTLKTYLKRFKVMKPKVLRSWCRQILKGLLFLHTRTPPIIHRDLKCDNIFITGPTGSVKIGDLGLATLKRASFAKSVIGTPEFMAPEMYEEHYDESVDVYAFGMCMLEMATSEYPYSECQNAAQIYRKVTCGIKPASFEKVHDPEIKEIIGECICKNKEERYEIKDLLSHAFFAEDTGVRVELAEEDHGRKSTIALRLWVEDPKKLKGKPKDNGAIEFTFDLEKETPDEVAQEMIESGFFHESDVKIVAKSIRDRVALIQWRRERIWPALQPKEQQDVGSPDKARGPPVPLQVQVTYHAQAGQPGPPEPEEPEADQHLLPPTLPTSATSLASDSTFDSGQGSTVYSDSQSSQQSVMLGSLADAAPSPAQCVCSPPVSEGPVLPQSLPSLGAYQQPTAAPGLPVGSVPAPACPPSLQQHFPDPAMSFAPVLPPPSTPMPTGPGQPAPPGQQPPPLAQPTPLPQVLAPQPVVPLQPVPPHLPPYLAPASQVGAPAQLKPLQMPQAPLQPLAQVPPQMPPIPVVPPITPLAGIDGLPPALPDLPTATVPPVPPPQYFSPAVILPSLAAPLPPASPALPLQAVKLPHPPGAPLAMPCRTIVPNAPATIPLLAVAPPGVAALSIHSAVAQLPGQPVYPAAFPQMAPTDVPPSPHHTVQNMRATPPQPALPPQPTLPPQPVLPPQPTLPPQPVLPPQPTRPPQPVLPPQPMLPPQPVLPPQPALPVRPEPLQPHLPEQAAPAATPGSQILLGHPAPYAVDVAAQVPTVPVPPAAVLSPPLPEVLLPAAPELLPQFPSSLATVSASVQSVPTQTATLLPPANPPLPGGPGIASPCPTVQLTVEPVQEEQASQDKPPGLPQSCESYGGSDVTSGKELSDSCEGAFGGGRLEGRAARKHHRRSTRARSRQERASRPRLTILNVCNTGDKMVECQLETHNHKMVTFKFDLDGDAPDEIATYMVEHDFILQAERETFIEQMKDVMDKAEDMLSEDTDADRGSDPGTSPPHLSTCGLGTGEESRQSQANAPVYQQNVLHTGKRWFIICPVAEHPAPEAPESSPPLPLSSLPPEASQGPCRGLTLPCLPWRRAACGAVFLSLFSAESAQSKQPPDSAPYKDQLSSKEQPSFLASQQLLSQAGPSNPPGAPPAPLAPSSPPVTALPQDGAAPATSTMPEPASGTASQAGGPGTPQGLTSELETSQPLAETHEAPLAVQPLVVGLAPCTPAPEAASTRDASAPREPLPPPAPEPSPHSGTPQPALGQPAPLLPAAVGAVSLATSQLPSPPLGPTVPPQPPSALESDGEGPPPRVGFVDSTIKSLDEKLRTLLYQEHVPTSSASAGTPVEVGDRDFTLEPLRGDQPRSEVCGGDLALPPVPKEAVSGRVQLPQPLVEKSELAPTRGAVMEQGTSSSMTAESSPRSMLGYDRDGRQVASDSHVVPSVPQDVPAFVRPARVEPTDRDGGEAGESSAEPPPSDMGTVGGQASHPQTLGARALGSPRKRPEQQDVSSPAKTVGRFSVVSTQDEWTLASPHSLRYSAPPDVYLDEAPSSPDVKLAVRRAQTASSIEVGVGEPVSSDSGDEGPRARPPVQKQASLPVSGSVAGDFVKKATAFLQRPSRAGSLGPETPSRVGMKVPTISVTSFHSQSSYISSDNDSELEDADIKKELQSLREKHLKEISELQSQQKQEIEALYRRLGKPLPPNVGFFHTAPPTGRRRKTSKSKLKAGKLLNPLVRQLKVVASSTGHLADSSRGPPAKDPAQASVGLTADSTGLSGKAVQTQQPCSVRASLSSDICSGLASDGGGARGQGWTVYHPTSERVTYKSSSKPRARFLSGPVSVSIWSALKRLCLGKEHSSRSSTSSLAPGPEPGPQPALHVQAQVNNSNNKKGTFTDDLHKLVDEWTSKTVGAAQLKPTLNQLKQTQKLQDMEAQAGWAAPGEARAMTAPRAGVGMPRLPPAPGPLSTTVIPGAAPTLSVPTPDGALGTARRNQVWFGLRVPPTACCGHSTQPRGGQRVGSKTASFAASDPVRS

Row | Compound | residual activity
1 | O=[N+]([O-])/C=C/c1ccc2c(c1)OCO2 | 109% (inactive)
2 | O=C1Nc2ccc3ncsc3c2/C1=C/c1c[nH]cn1 | 89% (inactive)
3 | CN[C@@H]1C[C@H]2O[C@@](C)([C@@H]1OC)n1c3ccccc3c3c4c(c5c6ccccc6n2c5c31)C(=O)NC4 | 92% (inactive)
4 | O=c1[nH]c2ccccc2n1C1CCN(Cc2ccc(-c3nc4cc5[nH]cnc5cc4nc3-c3ccccc3)cc2)CC1 | 117% (inactive)
5 | O=C1NC(=O)c2c1c1c3ccccc3n3c1c1c2c2ccccc2n1C1CCC3O1 | 100% (inactive)
6 | COc1cc2ncnc(Nc3ccc(OCc4ccccc4)cc3)c2cc1OC | 93% (inactive)
7 | CC(C)[C@H](CO)Nc1nc(Nc2cccc(Cl)c2)c2ncn(C(C)C)c2n1 | 91% (inactive)
8 | CCc1nc(-c2ccc(OC)cc2)[nH]c1-c1ccncc1 | 112% (inactive)
9 | CCn1cnc2c(Nc3cccc(Cl)c3)nc(N[C@@H]3CCCC[C@@H]3N)nc21 | 88% (inactive)
10 | COC(=O)[C@@]1(O)C[C@H]2O[C@]1(C)n1c3ccccc3c3c4c(c5c6ccccc6n2c5c31)C(=O)NC4 | 63% (inactive)
11 | C[S+]([O-])c1ccc(-c2nc(-c3ccc(F)cc3)c(-c3ccncc3)[nH]2)cc1 (stereo not drawn) | 117% (inactive)
12 | CC(C)(C)c1cc(C=C(C#N)C#N)cc(Br)c1O | 114% (inactive)
13 | COc1cc(OC)c(/C=C2\C(=O)Nc3ccccc32)c(OC)c1 | 89% (inactive)
